“And” between values parts separate entries of the source, which are not always exact repeats. Equal values may be shown once. Records with an inconclusive call do not appear. The source made the active and inactive calls.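 The calls were made as follows, unless noted: active = inhibition above the screen-wide mean plus 3 SD, about 51%; inactive = the rest.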

Assay [1] in a line: yeast TOR pathway RPL19A-GFP modulators, primary screen, cell-based, S. cerevisiae, multiplex flow cytometry (AID 1862; in the data active = percent of DMSO control GFP below about 86%;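 also: lower values mimic rapamycin by blocking the RPL19A rise seen in DMSO cells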). To be noted: S. cerevisiae RPL19A-GFP strain, flow cytometry fluorescence, 3 h; at 10 µM; stronger effect = lower value. For orientation: In flow cytometry, cells or beads pass a laser one at a time.
A short description of assay [2]: modulators of MEP2-GFP levels in yeast, primary screen, S. cerevisiae, multiplex flow cytometry (AID 1867;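 active = GFP response, as percent of the DMSO control, above the screen-wide mean plus 3 SD, about 139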;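 also: median GFP channel fluorescence of barcode-gated MEP2-GFP cells measured by flow cytometry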). As to conditions: S. cerevisiae MEP2-GFP strain, 3 h, at 10 µM, stronger effect = higher value, 100% means same as DMSO wells.
Assay [3] in a line: modulators of CIT2-GFP expression in yeast, primary screen, S. cerevisiae, GFP fusion, multiplex flow cytometry (AID 1870;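 active = percent response above a set limit, the screen-wide mean plus 3 SD, cut at about 130% in these data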;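 also: barcoded CIT2-GFP strain pooled with four other GFP strains with rapamycin as positive control; median GFP fluorescence per well over plate mean of DMSO wells so 100% = DMSO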). As to conditions: 3 h, at 10 µM, stronger effect = higher value.
A short description of assay [4]: modulators of LAP4-GFP expression in yeast, primary screen, S. cerevisiae, multiplex flow cytometry (AID 1873;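 active = GFP signal, as percent of the solvent control, above the screen mean plus 3 SD, about 149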). As to conditions: 3 h, at 10 µM, stronger effect = higher value.
Assay [5] is described as follows: modulators of AGP1-GFP expression in yeast TOR pathway, primary screen, cell-based, multiplex flow cytometry, S. cerevisiae (AID 1887;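 active = GFP signal above the screen-wide mean plus 3 SD, that is over about 124.5% of the solvent control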;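 also: AGP1-GFP fusion strain of S. cerevisiae within a five-strain barcoded multiplex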). To be noted: 3 h, at 10 µM, stronger effect = higher value.
Assay [6] is described as follows: inhibitors of CD8+ T cell-vesicle binding, pilot screen, LFA-1/ICAM-1 modulator project, MLPCN validation set, flow cytometry (AID 2523;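 active = response below a set limit, under 55% cells CD8-positive and vesicle-bound, and CD8 cells' 90th-percentile brightness under 279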;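 as to vesicle binding response: mean PE anti-B7-1 fluorescence of CD8+ cells relative to row control; 100% = QL9-loaded vesicles with DMSO vehicle in the same plate row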). As to conditions: 2C mouse CD8+ T cells, at 7 µM, stronger effect = lower value; double positive events: measured here: CD8+/vesicle+ event percentage.
Assay [7] addresses Integrin beta-1 (Homo sapiens) + Integrin alpha-4 (Homo sapiens) (UniProt P13612+P05556). Nature of the assay: inhibition of HUTS-21 binding to VLA-4, pilot screen, VLA-4 allosteric modulator project, U937 cells, HUTS-21 mAb, flow cytometry, validation set (AID 2674;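 active = inhibition above 50%, about 3 SD of the validation set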;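 also: antibody binding induced by the VLA-4 ligand LDV present at three times its Kd; 0% = LDV ligand with antibody and no compound and 100% = antibody without LDV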). As to conditions: HUTS-21 LIBS mAb binding, at 6.7 µM, stronger effect = higher value, binding induced by LDV ligand.
The nature of assay [8]: superoxide lowering in aged yeast cells, pilot screen, validation compound set (AID 2706;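 active = superoxide response below 65% of plate, a cut near 3 SD across the whole screen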;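 also: yeast exposed to compound for one week at 30 degrees C before staining; 100% = mean of all compound wells on the same plate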). To be noted: S. cerevisiae aging, superoxide DHE fluorescence; at 10 µM; stronger effect = lower value.
The target in assay [9] is Beta-adrenergic receptor kinase 1 (Homo sapiens) (UniProt P25098). In words: GRK2 binders displacing RNA aptamer, biochemical, validation, human GRK2, bead flow cytometry (AID 488806;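 active = aptamer binding inhibition above 30%, about 3 SD of noise from non-fluorescent compounds; inactive = inhibition at or below 30%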). As to conditions: bead-bound GRK2, FAM-aptamer displacement, at 10 µM, stronger effect = higher value.
Assay [10] addresses Beta-2 adrenergic receptor (Homo sapiens) (UniProt P07550). In words: beta2AR agonists driving receptor internalization, pilot screen, cell-based, FAP fluorogen, flow cytometry, validation set (AID 504459;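 active = percent response above 42, roughly 3 SD of non-fluorescent test compounds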;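 also: agonist-driven loss of surface beta2AR via internalization measured by FAP dye flow cytometry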). To be noted: Am2.2-beta2AR cells, FAP surface receptor flow cytometry; at 10 µM; stronger effect = higher value.
The target in assay [11] is AP-2 complex subunit beta (Homo sapiens) (UniProt P63010). In words: inhibitors of arrestin peptide binding to AP2, pilot screen, biochemical, validation set, GST-AP2 beads, flow cytometry (AID 504541;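 active = inhibition above 54%, about 3 SD of non-fluorescent compounds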;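 also: AP2 carries R879A mutation and is captured from E. coli lysate; bead-bound FITC arrestin peptide fluorescence measuring arrestin peptide binding to AP2; 0% = DMSO wells and 100% = excess unlabeled arrestin peptide control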). To be noted: FITC arrestin peptide, at 10 µM, stronger effect = higher value, AP2 beta2 appendage fragment, R879A mutant.
Assay [12] in a line: yeast V-ATPase proton transport modulators, S. cerevisiae, pHLuorin, HTS validation (AID 504600; in the data active = response above about 15%;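 also: plate controls were DMSO for no effect and reference compound for full effect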). As to conditions: S. cerevisiae pHLuorin cytosolic pH, at 10 µM, stronger effect = higher value.
The subject of assay [13] is anti-desmoglein-3 scFv antibody binding to human DSG3. In words: inhibitors of anti-DSG3 scFv binding to DSG3, pilot screen, biochemical, validation compound set, bead-based, flow cytometry (AID 588368;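 active = binding below the plate cutoff, the plate median minus 3 SD, with a reading above zero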;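 also: signal is the median channel fluorescence of bead-bound GFP antibody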). To be noted: Protein G beads, DSG3-Fc, scFv-GFP binding, at 10 µM, stronger effect = lower value.
A short description of assay [14]: inhibitors of fungal efflux pumps CDR1, CDR2, MDR1, pilot screen, validation compound set, multiplex, phenotypic (AID 588506;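 active = efflux inhibition above 0.42, the validation set average plus 4 SD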;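 also: Nile Red retained in cells so higher fluorescence means more efflux inhibition; 0 = negative control wells and 1 = enniatin B 25 µM full block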). To be noted: S. cerevisiae pump-expressing triplex, Nile Red efflux flow cytometry; at 10 µM; stronger effect = higher value; the pumps come from Candida albicans.
Assay [15] has as its target ATP-binding cassette sub-family B member 6 (Homo sapiens) (UniProt Q9NP58). Nature of the assay: ABCB6 transporter inhibitors, pilot screen, K562-ABCB6 cells, flow cytometry, validation set (AID 588550).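 Also: 0% = DMSO wells and 100% = benzethonium chloride 70 µM positive control.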 To be noted: K562-ABCB6 porphyrin accumulation, 1 h, at 10 µM, stronger effect = higher value.
The nature of assay [16]: promoters of myeloid differentiation in arrested cells, primary screen, cell-based, GFP/MAC1 double positive, flow cytometry, validation set (AID 588685;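 active = differentiation response of at least 50%, scaled between solvent and reference control, from cells with both markers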;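 also: compound exposure lasts four days before antibody staining and flow analysis; 0% = DMSO wells and 100% = 5 µM fulvestrant positive control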). To be noted: ER-HoxA9 marrow cells, stronger effect = higher value, normalized: vehicle 0, fulvestrant 100.

AP-2 complex subunit beta (Homo sapiens), sequence (P63010 whole entry, looked up, the tested form may be a part, one chain of several): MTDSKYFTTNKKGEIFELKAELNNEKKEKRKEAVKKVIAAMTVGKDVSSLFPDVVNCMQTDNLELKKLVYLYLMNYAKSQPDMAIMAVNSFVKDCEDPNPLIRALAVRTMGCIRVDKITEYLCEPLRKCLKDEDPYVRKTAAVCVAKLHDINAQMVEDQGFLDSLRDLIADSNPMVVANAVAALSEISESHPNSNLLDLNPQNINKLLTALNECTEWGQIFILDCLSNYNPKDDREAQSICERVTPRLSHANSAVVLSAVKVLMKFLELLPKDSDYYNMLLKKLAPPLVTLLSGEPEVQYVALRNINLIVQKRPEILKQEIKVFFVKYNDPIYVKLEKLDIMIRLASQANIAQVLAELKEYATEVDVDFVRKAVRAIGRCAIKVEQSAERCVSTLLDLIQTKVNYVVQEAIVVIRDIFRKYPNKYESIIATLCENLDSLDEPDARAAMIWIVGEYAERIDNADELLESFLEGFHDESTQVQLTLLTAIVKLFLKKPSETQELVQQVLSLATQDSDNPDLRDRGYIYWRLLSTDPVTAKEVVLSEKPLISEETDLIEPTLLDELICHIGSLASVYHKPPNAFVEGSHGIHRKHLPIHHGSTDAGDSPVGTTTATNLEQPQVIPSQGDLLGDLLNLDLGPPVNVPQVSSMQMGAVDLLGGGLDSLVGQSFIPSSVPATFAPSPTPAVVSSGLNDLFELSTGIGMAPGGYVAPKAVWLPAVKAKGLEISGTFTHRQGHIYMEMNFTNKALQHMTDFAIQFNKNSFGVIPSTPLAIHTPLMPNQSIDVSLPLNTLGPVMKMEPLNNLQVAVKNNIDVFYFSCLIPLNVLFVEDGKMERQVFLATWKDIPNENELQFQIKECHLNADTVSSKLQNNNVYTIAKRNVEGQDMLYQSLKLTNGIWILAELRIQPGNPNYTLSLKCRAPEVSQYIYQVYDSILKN
Beta-2 adrenergic receptor (Homo sapiens), sequence (P07550 whole entry, looked up): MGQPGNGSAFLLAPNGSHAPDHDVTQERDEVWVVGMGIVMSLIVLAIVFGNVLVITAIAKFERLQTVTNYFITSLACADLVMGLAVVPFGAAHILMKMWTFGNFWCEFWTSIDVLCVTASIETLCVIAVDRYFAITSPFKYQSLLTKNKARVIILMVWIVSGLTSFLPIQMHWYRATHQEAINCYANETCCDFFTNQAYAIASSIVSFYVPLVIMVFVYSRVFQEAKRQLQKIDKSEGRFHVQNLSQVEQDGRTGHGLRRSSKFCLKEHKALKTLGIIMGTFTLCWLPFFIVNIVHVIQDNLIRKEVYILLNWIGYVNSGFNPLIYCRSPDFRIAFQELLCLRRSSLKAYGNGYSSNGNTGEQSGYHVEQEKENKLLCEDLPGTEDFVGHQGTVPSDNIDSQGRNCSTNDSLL
Integrin beta-1 (Homo sapiens) + Integrin alpha-4 (Homo sapiens), sequence (P05556 whole entry, looked up): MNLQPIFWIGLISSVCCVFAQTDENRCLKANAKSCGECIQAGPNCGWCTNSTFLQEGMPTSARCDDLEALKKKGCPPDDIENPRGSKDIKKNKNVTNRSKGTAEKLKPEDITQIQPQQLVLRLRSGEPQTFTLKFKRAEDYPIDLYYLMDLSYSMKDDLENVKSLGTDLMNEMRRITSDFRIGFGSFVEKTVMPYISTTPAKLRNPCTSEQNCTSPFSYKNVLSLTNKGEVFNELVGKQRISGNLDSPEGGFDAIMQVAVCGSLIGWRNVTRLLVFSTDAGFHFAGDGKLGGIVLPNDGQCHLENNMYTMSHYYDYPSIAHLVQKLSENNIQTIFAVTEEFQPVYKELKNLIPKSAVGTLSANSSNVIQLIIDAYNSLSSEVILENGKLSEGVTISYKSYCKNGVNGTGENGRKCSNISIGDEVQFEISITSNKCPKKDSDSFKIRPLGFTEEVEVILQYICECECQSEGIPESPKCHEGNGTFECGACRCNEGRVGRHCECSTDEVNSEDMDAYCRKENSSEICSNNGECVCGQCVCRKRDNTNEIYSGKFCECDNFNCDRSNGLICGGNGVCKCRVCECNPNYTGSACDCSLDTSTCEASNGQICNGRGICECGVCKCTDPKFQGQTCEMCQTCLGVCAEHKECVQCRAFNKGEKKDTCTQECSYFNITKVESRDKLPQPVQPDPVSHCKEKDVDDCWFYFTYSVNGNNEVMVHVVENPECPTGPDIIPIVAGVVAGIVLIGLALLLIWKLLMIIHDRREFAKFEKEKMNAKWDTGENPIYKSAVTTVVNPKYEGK
Integrin beta-1 (Homo sapiens) + Integrin alpha-4 (Homo sapiens), sequence (P13612 whole entry, looked up): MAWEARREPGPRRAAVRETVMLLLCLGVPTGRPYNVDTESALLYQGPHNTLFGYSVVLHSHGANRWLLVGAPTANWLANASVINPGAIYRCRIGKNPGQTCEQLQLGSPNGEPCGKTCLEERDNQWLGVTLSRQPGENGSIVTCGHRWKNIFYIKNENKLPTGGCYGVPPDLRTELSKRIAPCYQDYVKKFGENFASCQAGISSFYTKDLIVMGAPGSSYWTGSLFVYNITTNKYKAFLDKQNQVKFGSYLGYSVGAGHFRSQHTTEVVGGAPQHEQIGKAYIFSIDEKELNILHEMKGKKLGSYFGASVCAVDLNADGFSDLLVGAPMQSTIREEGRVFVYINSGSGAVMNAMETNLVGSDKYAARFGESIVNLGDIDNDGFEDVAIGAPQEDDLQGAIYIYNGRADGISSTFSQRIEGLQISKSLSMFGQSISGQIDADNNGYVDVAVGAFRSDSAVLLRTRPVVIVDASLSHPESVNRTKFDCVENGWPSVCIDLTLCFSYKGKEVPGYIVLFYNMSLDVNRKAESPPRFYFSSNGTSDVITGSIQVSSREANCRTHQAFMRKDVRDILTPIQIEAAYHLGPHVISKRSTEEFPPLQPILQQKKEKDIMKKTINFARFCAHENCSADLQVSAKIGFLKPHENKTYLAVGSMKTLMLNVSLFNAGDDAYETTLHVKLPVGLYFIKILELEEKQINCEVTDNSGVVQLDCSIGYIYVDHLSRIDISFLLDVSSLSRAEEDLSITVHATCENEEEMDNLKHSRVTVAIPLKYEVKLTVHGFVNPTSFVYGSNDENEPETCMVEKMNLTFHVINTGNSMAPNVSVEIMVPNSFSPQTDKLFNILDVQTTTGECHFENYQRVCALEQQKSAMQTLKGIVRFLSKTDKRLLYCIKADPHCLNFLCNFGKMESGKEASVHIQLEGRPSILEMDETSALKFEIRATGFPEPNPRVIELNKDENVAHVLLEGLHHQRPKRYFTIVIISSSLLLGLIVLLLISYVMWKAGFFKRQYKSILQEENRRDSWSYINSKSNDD
Beta-adrenergic receptor kinase 1 (Homo sapiens), sequence (P25098 whole entry, looked up): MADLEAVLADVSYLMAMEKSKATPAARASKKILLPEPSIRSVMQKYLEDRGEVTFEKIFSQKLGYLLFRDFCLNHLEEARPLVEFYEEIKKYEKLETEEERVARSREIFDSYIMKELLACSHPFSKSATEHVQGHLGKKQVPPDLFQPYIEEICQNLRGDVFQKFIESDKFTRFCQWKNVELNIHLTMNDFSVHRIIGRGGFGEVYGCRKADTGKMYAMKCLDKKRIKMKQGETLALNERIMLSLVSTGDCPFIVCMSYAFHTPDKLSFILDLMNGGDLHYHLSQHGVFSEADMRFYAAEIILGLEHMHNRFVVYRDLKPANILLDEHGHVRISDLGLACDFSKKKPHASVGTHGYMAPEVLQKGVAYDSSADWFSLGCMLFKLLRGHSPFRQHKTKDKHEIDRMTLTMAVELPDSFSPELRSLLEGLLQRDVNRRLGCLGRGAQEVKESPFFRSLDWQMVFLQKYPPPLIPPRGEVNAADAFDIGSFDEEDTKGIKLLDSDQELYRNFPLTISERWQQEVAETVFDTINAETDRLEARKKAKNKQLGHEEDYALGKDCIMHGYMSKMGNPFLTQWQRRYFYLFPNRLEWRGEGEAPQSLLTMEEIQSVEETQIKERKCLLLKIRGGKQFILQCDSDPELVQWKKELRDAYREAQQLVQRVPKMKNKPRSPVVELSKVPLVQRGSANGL
ATP-binding cassette sub-family B member 6 (Homo sapiens), sequence (Q9NP58 whole entry, looked up): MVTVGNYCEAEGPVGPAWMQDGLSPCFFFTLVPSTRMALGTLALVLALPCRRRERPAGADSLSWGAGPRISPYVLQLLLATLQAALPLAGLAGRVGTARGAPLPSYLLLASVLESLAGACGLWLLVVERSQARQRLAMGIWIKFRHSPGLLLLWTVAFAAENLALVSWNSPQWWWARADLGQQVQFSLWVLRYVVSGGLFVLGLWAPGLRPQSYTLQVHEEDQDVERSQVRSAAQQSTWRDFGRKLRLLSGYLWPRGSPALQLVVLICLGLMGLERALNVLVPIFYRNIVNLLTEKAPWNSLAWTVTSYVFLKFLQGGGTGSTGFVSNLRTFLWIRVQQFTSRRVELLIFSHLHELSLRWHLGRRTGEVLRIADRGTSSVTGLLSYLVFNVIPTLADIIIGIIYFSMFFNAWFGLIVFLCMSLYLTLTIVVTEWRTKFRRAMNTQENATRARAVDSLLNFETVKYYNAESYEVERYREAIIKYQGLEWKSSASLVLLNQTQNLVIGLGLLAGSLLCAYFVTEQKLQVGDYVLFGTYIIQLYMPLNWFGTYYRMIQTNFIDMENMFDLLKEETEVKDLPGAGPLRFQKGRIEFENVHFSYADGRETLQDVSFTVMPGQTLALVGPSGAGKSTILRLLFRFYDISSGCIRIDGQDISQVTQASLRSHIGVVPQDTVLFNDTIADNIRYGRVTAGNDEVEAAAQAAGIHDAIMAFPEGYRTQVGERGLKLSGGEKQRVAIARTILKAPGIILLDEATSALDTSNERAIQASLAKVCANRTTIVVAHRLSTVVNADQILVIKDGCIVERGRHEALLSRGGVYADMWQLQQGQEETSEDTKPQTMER

Take `CC(C)CC1c2[nH]c3ccccc3c2CCN1C(=O)CCC(=O)N(C)C` (stereo not drawn): the percent of DMSO control GFP in [1] was 90.9% (inactive). Also, the GFP response vs DMSO in assay [2] is 117% (inactive); in [4] it was 79.2% (inactive). In addition, the percent response of DMSO control in [3] is 107% (inactive). The GFP response, % of DMSO in assay [5] is 93.1% (inactive). The same compound came in with a double positive events in assay [6] of 80.7%. Also, the vesicle binding response in [6] was 264% (inactive). The inhibition (usually the relative decrease from the control value, in per cent) in [7] is 3.55% (inactive); in assay [11] it was -2.59% (inactive); in [15] it was 12% (inactive). Also, the superoxide response (% of plate) in assay [8] is 104% (inactive). The aptamer binding inhibition in assay [9] is 4% (inactive). The response is 6.34% (inactive) in [10] and -2.43% (inactive) in [12]. For the same compound, in assay [13], the binding (% of control) was 104% (inactive). For the same compound, in assay [14], the efflux inhibition (fraction of control) is -0.31 (inactive). Besides, the differentiation response in assay [16] is -6.55% (inactive).

`CN1C(=O)NC(c2ccc(O)cc2)C2=C1CN(c1cccc3ccccc13)C2=O` (stereo not drawn): the percent of DMSO control GFP in [1] is 102% (inactive). For the same compound, the GFP response vs DMSO was 107% (inactive) in assay [2] and 94% (inactive) in assay [4]. For the same compound, in assay [3], the percent response of DMSO control was 106% (inactive). For the same compound, the GFP response, % of DMSO in assay [5] is 100% (inactive). The double positive events in assay [6] is 64%. In addition, the vesicle binding response in assay [6] is 229% (inactive). Besides, the inhibition in assay [7] is -1.49% (inactive); in assay [11], 3.73% (inactive); in assay [15], -6% (inactive). In addition, the superoxide response (% of plate) in [8] is 94.5% (inactive). In assay [9], the aptamer binding inhibition was 0% (inactive). Also, the response is -19.6% (inactive) in assay [10] and -0.13% (inactive) in assay [12]. Also, in assay [13], the binding (% of control) was 99.8% (inactive). In addition, the efflux inhibition (fraction of control) in assay [14] is -0.23 (inactive). Also, the differentiation response in assay [16] was 7.09% (inactive).

As to `CC1=C(C)C(=O)C(CCCCC#CCCCC#CCO)=C(C)C1=O`, the percent of DMSO control GFP in assay [1] was 99.3% (inactive). For the same compound, the GFP response vs DMSO in [2] is 99.6% (inactive); in [4], 108% (inactive). The percent response of DMSO control in assay [3] was 99.6% (inactive). The GFP response, % of DMSO in assay [5] is 107% (inactive). Further, the double positive events in [6] is 62.8%. The vesicle binding response in assay [6] was 137% (inactive). The values for the inhibition in assay [7], in assay [11] and in assay [15] were 20.2% (inactive), -0.87% (inactive) and -1% (inactive), respectively. Besides, in assay [8], the superoxide response (% of plate) was 77.4% (inactive). In assay [9], the aptamer binding inhibition was 4% (inactive). The response was -12.4% (inactive) in assay [10] and 1.96% (inactive) in assay [12]. For the same compound, the binding (% of control) in assay [13] is 103% (inactive). Besides, the efflux inhibition (fraction of control) in assay [14] was -0.13 (inactive). In addition, the differentiation response in assay [16] was 5.85% (inactive).

Take `CCN(CC)CCNC(=O)c1ccc(NC(C)=O)cc1`: the percent of DMSO control GFP in assay [1] is 99.4% (inactive). For the same compound, the GFP response vs DMSO in [2] was 108% (inactive) and 103% (inactive); in assay [4] it was 89.4% (inactive) and 90.7% (inactive). For the same compound, in assay [3], the percent response of DMSO control was 101% (inactive). In addition, in [5], the GFP response, % of DMSO is 99.2% (inactive) and 100% (inactive). In addition, the double positive events in assay [6] was 63.2% and 61.4%. Also, in [6], the vesicle binding response is 4990% (inactive) and 247% (inactive). Also, the inhibition in [7] is 1.62% (inactive) and -0.45% (inactive); in assay [11], -11.4% (inactive) and 6.7% (inactive); in assay [15] it was -3% (inactive) and 3% (inactive). In addition, the superoxide response (% of plate) in assay [8] is 100% (inactive) and 103% (inactive). Also, the aptamer binding inhibition in assay [9] was 3% (inactive) and -3% (inactive). Besides, the response was -11.2% (inactive) and -2.15% (inactive) in assay [10]; -1.96% (inactive) and 1.62% (inactive) in assay [12]. Besides, the binding (% of control) in [13] is 95.9% (inactive) and 97.4% (inactive). In addition, the efflux inhibition (fraction of control) in assay [14] was 0.02 (inactive) and -0.04 (inactive). Besides, the differentiation response in [16] is -6.6% (inactive) and 20.8% (inactive).

The values are drawn from PubChem BioAssay.
